Bioassay records from PubChem.
aSyn UTR act = Activators via SNCA 5'UTR binding, MLPCN | alpha-synuclein 5'UTR reporter, activators screen | activity score, % (tested at 7.5 µM), hits read low | 300,000 compounds, 7.1% hits; in the data active means activity score below about -60%
Starred values were filed as active, the others as inactive. These entries were drawn from the full list.

What do the screens show for `COc1cccc(-c2nc3ccc(C(=O)NC(C)Cc4cccnc4)cc3o2)c1` (stereo not given)?
aSyn UTR act: -129.7*

What do the screens show for `COC(=O)c1cc(Cl)c(NC(=O)c2cc3ccccc3o2)cc1OC`?
aSyn UTR act: -153.6*

Results for COc1ccc(-c2cc(C(=O)Nc3cc(C)on3)no2)cc1 ?
aSyn UTR act: -70.5*

What do the screens show for `Cc1cccc(Nc2nc3c(s2)CCCC3)c1`?
aSyn UTR act: -256.5*

How did COc1ccccc1C(=O)NC(=O)Nc1cccc(Cl)c1 do in these assays?
aSyn UTR act: -128.7*

How did CCOC(=O)C(C)Oc1cccc2c(=O)n(CC(=O)NCc3ccco3)ccc12 (stereo not given) do in these assays?
aSyn UTR act: 73.0

Results for CC(C)(C)c1ccc(C(=O)Nc2ccccc2Cl)cc1 ?
aSyn UTR act: -88.0*

What do the screens show for `COc1ccc(/C=C(\C#N)c2nc3ccc(C)cc3[nH]2)cc1Oc1ccc(C(F)(F)F)cc1[N+](=O)[O-]`?
aSyn UTR act: -84.6*

Results for CCCN1CCC(=O)N([C@H](CSc2ccc(C)cc2)CC(C)C)CC1 ?
aSyn UTR act: -174.8*

Results for Cc1csc(N/N=C/c2ccccc2F)n1 ?
aSyn UTR act: -200.5*

Results for COC(=O)Cn1c(SCc2ccccc2)nc2ccccc21 ?
aSyn UTR act: -166.2*

How did CCc1nnc(NC(=O)c2ccc(S(=O)(=O)N(C)Cc3ccccc3)cc2)o1 do in these assays?
aSyn UTR act: 62.9

Results for CC(C)c1ccc(/C=C2\CC/C(=C\C=N\N(C)C)C2=O)cc1 ?
aSyn UTR act: -72.7*

Results for CCOc1ccc(C2=Nn3c(nnc3-c3ccc(OC)cc3)SC2)cc1 ?
aSyn UTR act: 84.3

What do the screens show for `CC1CC(C)CN(CCCNC(=O)c2ccc3nc(N4CCCCC4)sc3c2)C1` (stereo not given)?
aSyn UTR act: -273.4*

What do the screens show for `CCOC(=O)c1sc(Nc2nc3c(F)cccc3s2)cc1C`?
aSyn UTR act: -279.6*

How did COc1ccc(OC)c(-c2cc(C3CCN(c4cc(Cl)nc(N)n4)CC3)[nH]n2)c1 do in these assays?
aSyn UTR act: 61.0

How did COc1ccc(NC2=C3CC(C)CC=C3N(c3ccc(OC)cc3)C2=O)cc1 (stereo not given) do in these assays?
aSyn UTR act: -84.1*

What do the screens show for `O=C(Nc1nccs1)c1c(O)c2c([nH]c1=O)CCCC2`?
aSyn UTR act: -208.7*

What do the screens show for `S=C(Nc1ccccc1)c1nc2ccccc2s1`?
aSyn UTR act: -170.2*

What do the screens show for `CC(C)c1ccc(NC(=O)N2CCc3ccccc3C2)cc1`?
aSyn UTR act: -261.1*

What do the screens show for `Nn1c(SCc2ccccc2)nc2ccccc21`?
aSyn UTR act: -126.5*

How did COc1ccccc1N1CCN(/N=C/c2ccc(C(=O)O)cc2)CC1 do in these assays?
aSyn UTR act: -128.5*

How did O=C(NC(CSCc1ccccc1)C(=O)N/N=C/c1ccc(O)cc1O)c1ccc([N+](=O)[O-])cc1 (stereo not given) do in these assays?
aSyn UTR act: 83.7

How did COc1ccc(/C=N/Nc2nc(N)cc(Cl)n2)cc1OC do in these assays?
aSyn UTR act: -74.5*

How did O=C(NCc1cccnc1)c1cc(-c2ccco2)on1 do in these assays?
aSyn UTR act: -71.5*

Results for CC1(C)CC(=O)c2sc(NC(=O)c3ccccc3)nc2C1 ?
aSyn UTR act: -78.4*

How did O=C(Nc1nnc(Cc2ccccc2)s1)c1ccccc1 do in these assays?
aSyn UTR act: -159.6*

Results for Cc1cc(C)nc(NC(=O)/C=C/c2ccc3c(c2)OCO3)c1 ?
aSyn UTR act: -206.9*

What do the screens show for `Oc1ccc(-c2nnc(SCC3CCCCC3)o2)cc1`?
aSyn UTR act: -131.6*

Results for CN(CCc1ccccn1)C(=O)CCc1nnc(CCCc2ccccc2)o1 ?
aSyn UTR act: -91.3*

What do the screens show for `Cc1ccc(NC(=O)C2C3/C=C\CCCCC32)cc1` (stereo not given)?
aSyn UTR act: -82.6*

How did CCCCn1nnc(NC(=S)NC(=O)c2cccs2)n1 do in these assays?
aSyn UTR act: -114.1*

What do the screens show for `O=C(NC(=S)Nc1ccc(N2CCCC2)cc1)c1ccccc1[N+](=O)[O-]`?
aSyn UTR act: -104.1*

Results for Cc1ccc2nc(SC(C)C(=O)N3CCOCC3)[nH]c2c1 (stereo not given) ?
aSyn UTR act: -94.4*

Results for O=C1NC(=Nc2ccc(O)cc2)S/C1=C/c1ccco1 ?
aSyn UTR act: -87.8*

Results for COc1cc2c(cc1NC(=O)Cc1ccc(C)cc1)oc1ccccc12 ?
aSyn UTR act: -129.8*

Results for COc1c(C)cccc1C(=O)Nc1ccc(N2CCN(S(C)(=O)=O)CC2)cc1 ?
aSyn UTR act: -145.6*

What do the screens show for `COc1cc2c(c(OC)c1OC)-c1ccc(OC)c(=O)cc1C(NC(C)=O)CC2` (stereo not given)?
aSyn UTR act: 74.8

How did Cc1c(OCC(F)(F)F)ccnc1CSc1nc2ccccc2[nH]1 do in these assays?
aSyn UTR act: -141.9*

How did O=C(N/N=C/c1ccccc1F)c1csc2c1CCCC2 do in these assays?
aSyn UTR act: -235.2*

How did CN=c1scc(-c2ccco2)n1/N=C/c1ccc(O)c(O)c1 do in these assays?
aSyn UTR act: -242.0*

How did O=C(/C=C/c1ccc([N+](=O)[O-])cc1)/C=C/c1ccco1 do in these assays?
aSyn UTR act: -215.2*

What do the screens show for `CC(=O)N/C(N)=N/c1nc2cc(C)ccc2o1`?
aSyn UTR act: -63.2*

What do the screens show for `O=C(CSc1cccs1)Nc1ccc(Cl)cc1`?
aSyn UTR act: -115.7*

How did O=C(Nc1ccc2c(c1)OCO2)N1CCOCC1 do in these assays?
aSyn UTR act: -83.5*

How did C/C(=C\C(=O)c1ccc(Br)cc1)Nc1cccc(Cl)c1 do in these assays?
aSyn UTR act: -79.8*

What do the screens show for `O=[N+]([O-])c1cccc(N/N=C/c2cccc(O)c2O)c1`?
aSyn UTR act: -110.3*

What do the screens show for `O=C(COC(=O)CNC(=O)c1ccccc1)Nc1nc(-c2ccccc2)cs1`?
aSyn UTR act: -71.1*

How did Cc1ccc2[nH]c3c(c2c1)CC/C(=C/c1ccccc1)C3=O do in these assays?
aSyn UTR act: -194.1*

How did O=C1c2ccccc2C(O)N1c1ccc(Cl)cc1 (stereo not given) do in these assays?
aSyn UTR act: -67.2*

What do the screens show for `Cc1ccc(C2=NN(S(C)(=O)=O)C(c3cccs3)C2)cc1` (stereo not given)?
aSyn UTR act: -146.0*

Results for c1ccc(CSc2nnc(NC3=NCCCCC3)s2)cc1 ?
aSyn UTR act: -88.8*

Results for CC(C)(C)c1ccc(C(=O)N/N=C/c2cccc(Cl)c2)cc1 ?
aSyn UTR act: -89.4*

How did COc1ccccc1CCNC(=O)C(=O)c1cn(CC(=O)N2CCOCC2)c2ccccc12 do in these assays?
aSyn UTR act: -105.5*

Results for COCOc1ccc(-c2cc(=O)c3c(OCOC)cc(OCOC)cc3o2)cc1 ?
aSyn UTR act: -125.3*

What do the screens show for `Cc1ccc(-n2cnc3c(sc4nccc(N(C)C)c43)c2=O)cc1`?
aSyn UTR act: -132.1*

What do the screens show for `Cc1nc(OCC(C)C)c2sc3nc4c(cc3c2n1)COC(C)(C)C4`?
aSyn UTR act: -130.4*

Results for c1ccc(CSc2ccc(-c3cccnc3)nn2)nc1 ?
aSyn UTR act: -77.7*

What do the screens show for `Cc1nn(C)c(Sc2ccccn2)c1[N+](=O)[O-]`?
aSyn UTR act: -86.9*

How did CC(C)N(C(=O)CSc1ncnc2sc(-c3ccccc3)cc12)C(C)C do in these assays?
aSyn UTR act: -87.8*

What do the screens show for `COc1cccc(NC(=O)CNC(=O)c2ccccc2)c1`?
aSyn UTR act: -66.3*

What do the screens show for `Cc1cc2sc3nc(=O)n(-c4ccccc4)c(=O)n3c2cc1C`?
aSyn UTR act: -159.7*

Results for Cc1ccc(C2=NN=C(NC(=O)CSc3nnc4c5ccccc5n(C)c4n3)SC2)cc1 ?
aSyn UTR act: -99.2*

Results for COc1cc2c(cc1OC)-c1c(OC)c(OC)cc3ccnc(c13)C2=O ?
aSyn UTR act: 110.2

What do the screens show for `O=C(Nc1cccs1)Nc1ccccc1Cl`?
aSyn UTR act: -70.5*
